{"source": "PubChem BioAssay (NCI)", "note": "The panel holds about 79,000 compounds, 15% with a hit somewhere; the sample as a whole holds those more often. Calls of active or inactive are those of the source. Rule as the data show it: active = growth inhibition above about 70%; inactive = the rest.", "data": [{"experiment": "NCI Yeast Anticancer Drug Screen. Data for the cln2 rad14 strain (AID 165);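 also: 0% = growth equal to vehicle treated cultures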", "conditions": "S. cerevisiae cln2 rad14 strain, at 50.0 µM, hits give high values", "procedure,_shortened": "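Test compounds were added to cln2 rad14 yeast cultures; inhibition of growth was then determined by comparison with vehicle treatment.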", "values": [{"compound": "CC1(CO)CCCC2(C)C3=C(CCCC3)CCC12", "note": "(stereo not drawn)", "growth inhibition": "10.1% (inactive)"}, {"compound": "O=C(CCCl)Nc1cc2ccccc2oc1=O", "growth inhibition": "0.55% (inactive)"}, {"compound": "O=[N+]([O-])c1ccccc1N=Nc1c(O)[nH]c2cccc(C(F)(F)F)c12", "growth inhibition": "50.2% (inactive)"}, {"compound": "CCCCCCCCC1OC1CCCCCCCC(=O)OCC1CO1", "note": "(stereo not drawn)", "growth inhibition": "29.1% (inactive)"}, {"compound": "CCN(CC)CCNc1ccc(C)c2sc3c(OC)cccc3c(=O)c12", "growth inhibition": "-2.4% (inactive)"}, {"compound": "OC(CCN1CCOCC1)c1ccc(Sc2ccccc2)cc1", "note": "(stereo not drawn)", "growth inhibition": "67.1% (inactive)"}, {"compound": "[Cl-].[La+3].[O-]/N=C(\\c1ccccc1)c1ccccn1.[O-]/N=C(\\c1ccccc1)c1ccccn1.[O-]/N=C(\\c1ccccc1)c1ccccn1", "growth inhibition": "43.5% (inactive)"}, {"compound": "COc1ccc(NC(=O)CSC(N)=O)cc1", "growth inhibition": "21.9% (inactive)"}, {"compound": "Fc1cccc(CSc2ncnc3c2ncn3C2CCCS2)c1", "note": "(stereo not drawn)", "growth inhibition": "82% (active)"}, {"compound": "CC/C(=C(\\CC)c1ccc(OCCN2CCOCC2)cc1)c1ccc(OCCN2CCOCC2)cc1", "growth inhibition": "83.5% (active)"}, {"compound": "O=[N+]([O-])c1c(Cl)ccc2nsnc12", "growth inhibition": "98.6% (active)"}, {"compound": "COc1ccccc1NC(=O)/C(=C\\N1C(=O)/C(=C/c2cc(OC)c(OC)c(OC)c2)SC1=S)C(C)=O", "growth inhibition": "8.6% (inactive)"}, {"compound": "O=CNC(CCCC(=O)O)Cc1cc2ccccc2c2ccccc12", "note": "(stereo not drawn)", "growth inhibition": "93.7% (active)"}, {"compound": "C=C1CC2(CCCC3(CC(=C)C(=O)O3)C2(C)C)OC1=O", "note": "(stereo not drawn)", "growth inhibition": "23.1% (inactive)"}, {"compound": "CCOC(=O)Nc1cc(NC(C)/C(=N/O)c2ccccc2)c([N+](=O)[O-])c(N)n1", "note": "(stereo not drawn)", "growth inhibition": "24.9% (inactive)"}, {"compound": "O=C(N=Nc1cccc(Cl)c1)NNc1cccc(Cl)c1", "growth inhibition": "83.5% (active)"}, {"compound": "Oc1ccc2c(ccc3ccccc32)c1", "growth inhibition": "99% (active)"}, {"compound": "CCc1cccc(C(C)(C)C)c1NC(=S)/N=C/C(C(=O)c1ccccc1)=C(\\O)c1ccccc1", "growth inhibition": "48.1% (inactive)"}, {"compound": "NC(=S)N/N=C/c1cn(CCCl)c2ccccc12", "growth inhibition": "42.9% (inactive)"}, {"compound": "COC1=Nc2ccccc2S(=O)(=O)C=C1", "growth inhibition": "95.8% (active)"}, {"compound": "O=C1C2C3C=CC(C3)C2C(=NS(=O)(=O)c2ccccc2)C2C3C=CC(C3)C12", "note": "(stereo not drawn)", "growth inhibition": "22.1% (inactive)"}, {"compound": "NC(=Nc1ccccc1)c1ccc2c(c1)c1c(n2Cc2ccccc2)CCCC1", "growth inhibition": "94.9% (active)"}, {"compound": "NN=C(CC(O)(C(F)(F)Cl)C(F)(F)Cl)CC(O)(C(F)(F)Cl)C(F)(F)Cl", "growth inhibition": "99.3% (active)"}]}]}
